Results from PubChem BioAssay.
A number with no mark means an inactive call. No rule for the calls is given here.

Assay: inhibitors of hydroxyurea-induced Chk1 phosphorylation, primary screen, imaging, HeLa, phospho-Chk1 antibody, percent positive cells (AID 1186)
Details: hydroxyurea-induced phospho-Chk1 immunofluorescence imaging, higher = more signal

Point of comparison: `O=C1O[C@@H](c2ccccc2)[C@@H](c2ccccc2)N2[C@@H](c3ccccc3OCCO)[C@]3(C(=O)Nc4ccc(C#CCCO)cc43)[C@@H](C(=O)O)[C@H]12`, z-score 0.722. Against it:
- C=CCOC(=O)[C@H]1[C@@H]2C(=O)O[C@@H](c3ccccc3)[C@@H](c3ccccc3)N2[C@@H](c2ccc(OCCOC(=O)[C@H]3C[C@H]4C(=O)N5CCC[C@H]5C(=O)N4[C@H]3c3cccc(OCCO)c3)cc2)[C@]12C(=O)Nc1ccc(I)cc12 — lower, -0.576
- C=C(/C(=C/C[C@@H](OC(=O)c1ccncc1)c1ccc(OCCO)cc1)c1cnc2ccccc2c1)C(C)C — lower, -0.452
- O=C1C[C@]2(c3ccc([N+](=O)[O-])cc3)C(=O)N(CCN3CCOCC3)c3cc(CO)ccc3[C@H]2N1CC12CC3CC(CC(C3)C1)C2 — lower, 0.416
- CC(C)C[C@@H]1NC(=O)[C@H]2C[C@@H](C(=O)O)[C@@H](c3ccc(O)cc3)N2C1=O — lower, -0.523
- COCCOC(=O)N1C(=O)[C@@]2(c3cc(C#Cc4ccc(OC)cc4)ccc31)[C@H](c1ccc(O)cc1)N1[C@H](c3ccccc3)[C@H](c3ccccc3)OC(=O)[C@H]1[C@@H]2C(N)=O — lower, -0.425
- CC(C)NC(=O)[C@@]1(C)c2ccccc2C(=O)N(Cc2cc(F)cc(C(F)(F)F)c2)[C@H]1c1ccc(CO)cc1 — lower, 0.0123
- COCCOC(=O)N1C(=O)[C@@]2(c3ccccc31)[C@H](C(N)=O)[C@H]1C(=O)O[C@H](c3ccccc3)[C@H](c3ccccc3)N1[C@@H]2c1ccccc1OCCO — lower, 0.228
- CN1C(=O)C2C=CC(C(O)c3ccc(I)cc3)N(NC(=O)OC(C)(C)C)C2C1=O (stereo not given) — lower, 0.256
- C=CCC(OC(C)=O)[C@@H]1[C@@H](N(Cc2cc3ccccc3o2)C(=O)Cc2ccc(F)cc2)c2cc(OCCCO)ccc2N1C(=O)Cc1ccc(OC)cc1 (stereo not given in full) — higher, 0.784
- CN1C(=O)C2C=CC(C(O)C(c3ccccc3)c3ccccc3)N(NC(=O)OC(C)(C)C)C2C1=O (stereo not given) — lower, 0.242
- COCCCNC(=O)[C@]1(CCC(=O)OC(C)(C)C)N=C(c2ccc(OCCCO)cc2)O[C@@H]1c1ccccc1N=[N+]=[N-] — lower, -0.437
- CN1C(=O)C2C(C1=O)C1C=C(CCCO)C2C(c2ccc(CN3CCCC3)cc2)N1C (stereo not given) — lower, -0.0348
- COC(=O)[C@@]1(Cc2ccc(F)cc2)[C@@H]2C(=CC(=O)[C@H]2CC(=O)C(=O)N(C)C)CN1C(=O)c1ccccc1 — lower, -0.0509
- [N-]=[N+]=NCc1ccccc1C[C@]1(C(=O)NCc2ccccc2)N=C(c2ccc(OCCCO)cc2)O[C@H]1c1ccccc1N=[N+]=[N-] — lower, -0.278
- C=C(COC)/C(=C/C[C@H](OC(=O)c1ccncc1)c1ccc(CO)o1)c1cc(C(=O)OC)ccc1OC — lower, -0.35
- CS(=O)(=O)CCOC(=O)C1=CC(CCCO)=CC(c2cccs2)N(Cc2cccc(OC(F)(F)F)c2)C=C1C(=O)OCCS(C)(=O)=O (stereo not given) — higher, 0.724
- CCCNC(=O)[C@@H]1c2ccccc2C(=O)N(Cc2ccccc2Cl)[C@H]1c1ccc(CO)cc1 — lower, -0.258
- CCc1cccc(NC(=O)O[C@H]2[C@H](OC(=O)Nc3ccc4c(c3)OCO4)[C@@H](OC(=O)Nc3ccc4c(c3)OCO4)[C@@H](OC)O[C@@H]2CO)c1 — lower, -0.313
- COC(=O)[C@@]1(Cc2ccc(OC)cc2)[C@H]2c3cc(C(=O)N4CCCC4)n(Cc4cc(F)c(F)c(F)c4)c3C[C@H]2CN1C(=O)c1ccccc1 — lower, -0.345
- CN(C)C(=O)[C@@]1(Cc2ccccc2)N=C(c2ccc(OCCCO)cc2)O[C@H]1c1ccccc1CN=[N+]=[N-] — lower, 0.264
- COc1ccc([Si](C)(C)[C@@H]2[C@@H](CCO)O[C@]3(C(=O)N(Cc4ccc(NC(C)=O)cc4)c4ccccc43)[C@H]2C)cc1 — lower, -0.861
- O=C1O[C@@H](c2ccccc2)[C@@H](c2ccccc2)N2[C@@H](c3ccc(O)cc3)[C@]3(C(=O)Nc4ccccc43)[C@@H](C(=O)O)[C@H]12 — lower, 0.482
- O=C1c2ccccc2[C@@]2(Cc3ccccc3N(C3CC3)C2=O)[C@H](c2ccc(CO)cc2)N1Cc1ccccc1C(F)(F)F — lower, 0.0523
- O[C@@H](Cc1ccccc1)[C@H]1C2C=CCCC(c3ccccc3)=C2CN1Cc1cccc(Cl)c1 (stereo not given in full) — lower, -0.215

Assay: inhibitors of hydroxyurea-induced Chk1 phosphorylation, primary screen, imaging, HeLa, phospho-Chk1 nuclear intensity (AID 1187); also: test concentration not given here
Details: hydroxyurea-induced phospho-Chk1 immunofluorescence imaging, higher = more signal

Point of comparison: `CCCC=C(CCC)[C@@H](NC(=O)c1ccc(-c2ccccc2)cc1)c1ccc(C(=O)OC)cc1`, z-score -0.115. Against it:
- COC(=O)[C@@]1(Cc2ccccc2)[C@H]2c3cc(C(=O)N4CCCC4)n(Cc4ccccn4)c3C[C@H]2CN1C(=O)c1ccccc1 — lower, -0.295
- O=C(CS)NCCCCCNC(=O)[C@@H]1C[C@@H]2C(=O)N[C@@H](Cc3ccccc3)C(=O)N2[C@@H]1c1ccc(O)cc1 — higher, 0.886
- CC(C)C[C@@H]1NC(=O)[C@H]2C[C@@H](C(=O)NCCCCCCN(C)C)[C@@H](c3cccc(OCCO)c3)N2C1=O — higher, 0.186
- COCCCNC(=O)[C@@]1(CCS(=O)(=O)c2ccccc2)N=C(c2ccc(OCCCO)cc2)O[C@H]1c1ccccc1 — lower, -0.2
- Cc1ccc(S[C@]2(C(=O)NCC(F)(F)F)CC(=O)N(Cc3ccccc3Cl)[C@@H]2c2ccc(CO)cc2I)cc1 — higher, 0.92
- O=C1O[C@@H](c2ccccc2)[C@@H](c2ccccc2)N2[C@@H](c3ccc(OCCO)cc3)[C@]3(C(=O)Nc4ccc(C#CCCO)cc43)[C@@H](C(=O)N3CCCCCCC3)[C@H]12 — higher, 0.224
- CCOC(=O)C1=CCC(c2cc3ccccc3[nH]2)NC1 (stereo not given) — lower, -0.151
- O=C1NC(=O)C2C1C=CC(C(O)Cc1ccccc1)N2Nc1ccccn1 (stereo not given) — lower, -0.306
- C#C[C@@H]1Oc2ccccc2S(=O)(=O)N2CCC[C@H]12 — higher, 0.595
- COc1ccc([Si](C)(C)[C@H]2[C@H](CCO)O[C@@]3(C(=O)N(Cc4cccc(NC(=O)[C@H](C)O)c4)c4ccccc43)[C@@H]2C)cc1 — lower, -0.667
- C=CCOC(=O)[C@H]1[C@@H]2C(=O)O[C@@H](c3ccccc3)[C@@H](c3ccccc3)N2[C@@H](c2ccc(OCCOC(=O)[C@H]3C[C@H]4C(=O)N5CCC[C@H]5C(=O)N4[C@H]3c3cccc(OCCO)c3)cc2)[C@]12C(=O)Nc1ccc(I)cc12 — lower, -0.305
- C=C(/C(=C/C[C@@H](OC(=O)c1ccncc1)c1ccc(OCCO)cc1)c1cnc2ccccc2c1)C(C)C — higher, -0.051
- O=C1C[C@]2(c3ccc([N+](=O)[O-])cc3)C(=O)N(CCN3CCOCC3)c3cc(CO)ccc3[C@H]2N1CC12CC3CC(CC(C3)C1)C2 — higher, 0.394
- CC(C)C[C@@H]1NC(=O)[C@H]2C[C@@H](C(=O)O)[C@@H](c3ccc(O)cc3)N2C1=O — lower, -0.332
- COCCOC(=O)N1C(=O)[C@@]2(c3cc(C#Cc4ccc(OC)cc4)ccc31)[C@H](c1ccc(O)cc1)N1[C@H](c3ccccc3)[C@H](c3ccccc3)OC(=O)[C@H]1[C@@H]2C(N)=O — lower, -0.461
- CC(C)NC(=O)[C@@]1(C)c2ccccc2C(=O)N(Cc2cc(F)cc(C(F)(F)F)c2)[C@H]1c1ccc(CO)cc1 — lower, -0.37
- COCCOC(=O)N1C(=O)[C@@]2(c3ccccc31)[C@H](C(N)=O)[C@H]1C(=O)O[C@H](c3ccccc3)[C@H](c3ccccc3)N1[C@@H]2c1ccccc1OCCO — higher, 0.42
- CN1C(=O)C2C=CC(C(O)c3ccc(I)cc3)N(NC(=O)OC(C)(C)C)C2C1=O (stereo not given) — higher, 0.078
- C=CCC(OC(C)=O)[C@@H]1[C@@H](N(Cc2cc3ccccc3o2)C(=O)Cc2ccc(F)cc2)c2cc(OCCCO)ccc2N1C(=O)Cc1ccc(OC)cc1 (stereo not given in full) — higher, 0.0687
- CN1C(=O)C2C=CC(C(O)C(c3ccccc3)c3ccccc3)N(NC(=O)OC(C)(C)C)C2C1=O (stereo not given) — lower, -0.158
- COCCCNC(=O)[C@]1(CCC(=O)OC(C)(C)C)N=C(c2ccc(OCCCO)cc2)O[C@@H]1c1ccccc1N=[N+]=[N-] — lower, -0.234
- O=C1O[C@@H](c2ccccc2)[C@@H](c2ccccc2)N2[C@@H](c3ccccc3OCCO)[C@]3(C(=O)Nc4ccc(C#CCCO)cc43)[C@@H](C(=O)O)[C@H]12 — higher, 0.803
- CN1C(=O)C2C(C1=O)C1C=C(CCCO)C2C(c2ccc(CN3CCCC3)cc2)N1C (stereo not given) — higher, 0.185
- COC(=O)[C@@]1(Cc2ccc(F)cc2)[C@@H]2C(=CC(=O)[C@H]2CC(=O)C(=O)N(C)C)CN1C(=O)c1ccccc1 — lower, -0.914
- [N-]=[N+]=NCc1ccccc1C[C@]1(C(=O)NCc2ccccc2)N=C(c2ccc(OCCCO)cc2)O[C@H]1c1ccccc1N=[N+]=[N-] — lower, -0.2
- C=C(COC)/C(=C/C[C@H](OC(=O)c1ccncc1)c1ccc(CO)o1)c1cc(C(=O)OC)ccc1OC — lower, -0.437
- CS(=O)(=O)CCOC(=O)C1=CC(CCCO)=CC(c2cccs2)N(Cc2cccc(OC(F)(F)F)c2)C=C1C(=O)OCCS(C)(=O)=O (stereo not given) — higher, 0.918
- CCCNC(=O)[C@@H]1c2ccccc2C(=O)N(Cc2ccccc2Cl)[C@H]1c1ccc(CO)cc1 — lower, -0.142
- CCc1cccc(NC(=O)O[C@H]2[C@H](OC(=O)Nc3ccc4c(c3)OCO4)[C@@H](OC(=O)Nc3ccc4c(c3)OCO4)[C@@H](OC)O[C@@H]2CO)c1 — higher, 0.165
